Laboratory results taken from PubChem BioAssay AID1347428 (National Center for Advancing Translational Sciences (NCATS), 2020).
Among all 91,000 compounds or so, about 290 (0.32%) were called active. Another 7% or so got no clear call; they are omitted. Calls come from the whole dose curve; as a rule, active = well fitted inhibition curve with a large enough effect; inconclusive = small, poorly fitted or top-dose-only effect; inactive = no such curve, though single readings can be large or run the other way. The list comes from a sample in which actives are over-represented; it also holds similar structures and randomly drawn compounds.

These compounds were tested against Single-stranded DNA cytosine deaminase (Homo sapiens) (UniProt Q9GZX7) (assay: Primary qHTS assay for inhibitors of Activation Induced Cytidine Deaminase (AID): AID signal). Conditions: AID deamination FRET fluorescence, UDG-coupled, 4 h; series mostly up to 115 µM.
Sequence of Single-stranded DNA cytosine deaminase (Homo sapiens) (Q9GZX7 whole entry, looked up): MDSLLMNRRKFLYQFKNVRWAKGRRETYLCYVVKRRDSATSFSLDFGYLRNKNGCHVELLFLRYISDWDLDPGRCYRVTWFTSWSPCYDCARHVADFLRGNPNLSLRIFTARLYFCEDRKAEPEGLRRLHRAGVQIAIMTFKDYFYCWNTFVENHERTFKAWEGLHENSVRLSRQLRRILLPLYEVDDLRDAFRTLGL
Note: nearly all actives have a fitted effect of over 25% in size.
Potency is the fitted concentration of half-maximal effect.

Potency, active:
O=C(COc1ccccc1)NCc1ccc2c(c1)CCN2C(=O)c1ccc(F)cc1 22.4 µM
COc1ccccc1CN1CCC(CNC(=O)c2cnn(-c3cccc(Cl)c3)c2C2CCN(C(=O)OC(C)(C)C)CC2)CC1 44.7 µM
O=C(C1CCC(Cn2c(=O)c3sccc3n(Cc3ccccc3F)c2=O)CC1)N1CCCCC1 (stereo unspecified) 25.1 µM

Potency, inactive:
CC(=O)N1CCC(C(=O)Nc2ccc(Br)cc2)CC1
CCCNC(=O)C1CCC(Cn2c(=O)c3sccc3n(Cc3ccccc3F)c2=O)CC1 (stereo unspecified)
O=C1c2ccccc2C(=Cc2ccc(Cl)cc2)c2ccccc21
Cc1cccc(C)c1-n1ncc(C(=O)NCCCN2CCCCC2)c1C1CCN(C(=O)OC(C)(C)C)CC1
CCn1c(CNC(=O)C23CC4CC(CC(C4)C2)C3)nnc1SCC(=O)Nc1ccc(OC)cc1
O=C(Nc1ccc2nc(N3CCCC3)sc2c1)c1ccc(F)cc1
CCCCn1nc(C(=O)Nc2cccc(C(=O)NC3CC3)c2)c2ccccc2c1=O
CCCn1c2ccccc2c2cnn(CC(=O)NCCCOC(C)C)c(=O)c21
CCn1ccc(C(=O)Nn2c(C)nc3sc4c(c3c2=O)CCC(C)C4)n1 (stereo unspecified)
Cc1ccc2[nH]c(=O)c(-c3noc(CCCC(=O)NC4CCCCC4)n3)cc2c1
Cc1nn(CC(=O)N(CC2CCOC2)C2CC2)c(=O)c2ccccc12 (stereo unspecified)
CCn1c(C)cc(/C=C(\C#N)c2ccc(Br)cc2)c1C
O=C(Nc1ccc(C(F)(F)C(F)(F)C(F)(F)F)oc1=O)c1ccccc1
COc1cc(/C=C2/NC(=O)NC2=O)cc(I)c1OCC(=O)O
COc1cc(C(=O)Nc2ccc(C(=O)O)cc2)c2ccccc2n1
Cn1nc(C(F)(F)F)c(Cl)c1C(=O)NC1CCCC1
O=[N+]([O-])/C=C/c1ccc(-c2ccccc2)o1
Cc1cc2c(cc1C)NC(CC(=O)Nc1ccc(C(F)(F)F)cc1)C(=O)N2 (stereo unspecified)
CCN(CC)C(=S)SC(C(N)=O)c1ccccc1 (stereo unspecified)
CCn1c(SCC(=O)c2ccc(Cl)cc2Cl)nnc1-c1cnccn1
CCn1c(SC(C)c2nnc(-c3ccccc3)o2)nc2ccccc2c1=O (stereo unspecified)
COc1cc(OC)cc(-c2nc3nc(C)c(CCC(=O)Nc4ccccc4)c(C)n3n2)c1
O=C(CSc1nc2c(c(=O)n1CCc1ccccc1)SCC2)Nc1cccc2ccccc12
CCCn1c2ccccc2c2cnn(CC(=O)N3CCCC(C(=O)OCC)C3)c(=O)c21 (stereo unspecified)
CCn1nnc(NC(=O)c2cc3ccccc3cc2OC)n1
CCN(C)Cc1cccc(CNC(=O)NC2CC2)c1
Cc1ccccc1NC(=O)c1cc2c(=O)n3cccc(C)c3nc2n1Cc1ccccc1
O=C(Nc1c(N2CCCC2)c2ccccc2oc1=O)c1ccc(Br)o1
O=C(NC(c1ccccc1)c1ccccn1)c1cc[n+]([O-])cc1 (stereo unspecified)
O=C(/C=C/c1cccs1)N1CC=C(c2ccccc2)CC1
CN(Cc1cccc(C(F)(F)F)c1)C1CCN(C(=O)c2cncc(Br)c2)CC1
COC(=O)C(C)(NC(=O)CCC(=O)c1ccccc1)c1ccccc1 (stereo unspecified)
Cc1ccc2c(c1)-c1cccc3cccc(c13)C2=O
Cc1cccc(NC(=O)CSc2nnc(CNC(=O)c3cccc(C)c3)n2-c2ccccc2)c1
CC(C)(C)OC(=O)N1CCC(c2c(C(=O)N3CCN(c4cccc(Cl)c4)CC3)cnn2-c2cccc(Cl)c2)CC1
Cc1sc(NC(=O)Cc2ccccc2)c(C#N)c1C
O=C(c1ccc(Cl)cc1Cl)N(C1CCCCC1)C1CCCCC1
N#Cc1c(SCC(=O)N2CCCC2)nc(N2CCOCC2)c2c1CCCC2
Cc1ccc(CN2CCC(CNC(=O)c3cnn(-c4ccc(C)cc4)c3C3CCN(C(=O)OC(C)(C)C)CC3)CC2)cc1
Cc1cccc2c(=O)c(-c3ccccc3)c(NC(=O)c3ccc([N+](=O)[O-])cc3)oc12
Cc1ccn2c(F)c(C(F)(F)F)nc2c1
Nc1nnnn1Cc1nnc(SCc2ccc(F)cc2)n1-c1ccccc1
COc1cc(CN(C(=S)NCC(=O)NCc2ccccc2Cl)C2CCCC2)cc(OC)c1OC
